Compounds with a hit are over-represented: about 2.6% of the library has one in this group of screens.
p53ts 39C tox – kills p53ts cells at the nonpermissive temperature; H1299-p53A138V viability at 39C, ATP luminescence, 24 h; Potency, µM (series often up to 46.1 µM), hits mostly cytotoxic; 1.5% of 130,000 active; also: nearly all actives have a fitted effect of over 55% in size
Luciferase inh – inhibitors of firefly luciferase; P08659; purified firefly luciferase, luminescence, 8 min; Potency, µM (top dose mostly 57.1 µM), actives largely listed as inhibitors; 2.2% of 72,000 active; AID 411; also: nearly all actives have a fitted effect of over 40% in size
Target sequence (P08659 whole entry, looked up): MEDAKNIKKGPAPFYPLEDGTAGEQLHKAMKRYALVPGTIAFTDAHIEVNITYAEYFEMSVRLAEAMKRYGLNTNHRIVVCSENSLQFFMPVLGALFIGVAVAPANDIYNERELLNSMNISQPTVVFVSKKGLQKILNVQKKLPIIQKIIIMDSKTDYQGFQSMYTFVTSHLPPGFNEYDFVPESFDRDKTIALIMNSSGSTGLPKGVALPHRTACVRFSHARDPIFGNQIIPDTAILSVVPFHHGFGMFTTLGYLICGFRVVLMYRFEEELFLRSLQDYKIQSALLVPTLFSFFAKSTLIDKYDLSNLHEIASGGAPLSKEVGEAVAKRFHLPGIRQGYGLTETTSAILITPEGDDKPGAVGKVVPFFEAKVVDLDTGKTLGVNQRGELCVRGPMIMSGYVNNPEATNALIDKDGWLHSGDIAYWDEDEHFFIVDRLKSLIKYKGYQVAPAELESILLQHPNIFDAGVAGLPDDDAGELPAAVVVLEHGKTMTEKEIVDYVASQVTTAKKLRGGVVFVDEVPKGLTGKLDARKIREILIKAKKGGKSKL
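Luminescence read-out after 8 min at room temperature; enzyme reaction used luciferin plus 10 uM ATP (linear range) in imidazole buffer pH 7.2 with KCl, MgCl2, Tween 20 and BSA. Each sample was run as a titration.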
p53ts 32C kill – cytotoxicity in p53ts cells at permissive temperature. H1299-p53A138V at 32C, ATP luminescence viability, 24 h. Potency, µM (doses to about 46.1 µM), most hits filed as cytotoxic. 0.93% of 130,000 active. AID 924; also: nearly all actives have a fitted effect of over 55% in size
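Cells: H1299 p53ts (A138V), 600/well, pre-incubated 16–30 h at 37C. Cpd up to 46 uM, 24 h, 32C. Readout: ATPlite luminescence, 20 min RT. Normalization: DMSO vs tamoxifen 100 uM. AC50 by Hill equation.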
A number is an active result; 0 = inactive; ? = inconclusive; - = no result shown; ! = not confirmed by another sample; [ ] = remark or other dose. Calls follow the shape of the dose curve; as a rule, active = well fitted curve in the direction sought with a large enough effect; inconclusive = small, poorly fitted or top-dose-only effect, or another doubt; inactive = no such curve, though single readings can be large; an effect the other way counts as inactive or inconclusive.

SMILES	p53ts 39C tox	Luciferase inh	p53ts 32C kill
CC(=O)c1ccc2c(c1)N(CCCN1CCC(CCO)CC1)c1ccccc1S2	-	0	-
Cc1ccc(-c2noc(-c3cccs3)n2)cc1	0	7.9µM	?
O=c1cc(-c2cccc(O)c2)oc2cc(O)ccc12	0	0[11.4 µM]	0
NC(=NC1C2CC3CC(C2)CC1C3)Nc1ccc(I)cc1 (centres undefined)	25µM	0	0
O=C(Nc1ccc2c(c1)nc1n2CCOC1)c1ccco1	?	16µM	7.9µM
CC(C)CCn1c(=O)c2sccc2n2c(CCCC(=O)Nc3ccc(C(C)C)cc3)nnc12	0	-	0
Nc1nc(CSc2nc3ccccc3[nH]2)cs1	0	0	0
CCCCN(c1ccccc1)S(=O)(=O)c1cc2c3c(c1)C(C)C(=O)N3CCC2 (centres undefined)	0	-	0
CCOC(=O)c1c(C)[nH]c(C(C)=O)c1C	0	0	0
COc1cccc(NC(=O)c2sc3nc4n(c(=O)c3c2C)CCC4)c1	0	-	?
C[C@@H](NC(=O)C1(N)CCCC1)C(=O)O	0[9.22 µM]	0[11.4 µM]	0[9.22 µM]
COc1cccc(-c2cc(=O)c3ccc(OC)cc3o2)c1	0	-	0
CSc1cccc(Nc2cc(C(=O)NCCCN(Cc3ccccc3)C(C)C)c3ccccc3n2)c1	16µM	-	?
COC(=O)c1c(SC)nc2ccccc2c1OCc1cc(C)ccc1C	0	-	0
Clc1ccc(-n2nnnc2Sc2ncnc3sccc23)cc1	20µM	0	?
Cc1ccc(-c2nnc(-c3ccc4ccccc4c3)o2)cc1	0[9.22 µM]	0[11.4 µM]	0[9.22 µM]
O=C(Nc1ccc(F)cc1F)c1c2c(nc3ccccc13)C(=O)N(C1CCCCC1)C2	?	-	0
Cn1cccc1-c1nc2ccc(NC(=O)c3ccccc3)cc2[nH]1	0	0	0
CCCCc1c2ccccc2nc2[nH]c3ccccc3c12	0	-	0
CCc1ccc(NS(=O)(=O)c2ccc(-c3cc(C)no3)cc2)cc1	0	-	0
COc1ccc(NC(=O)c2ccccc2NS(C)(=O)=O)cc1OC	0	?	0
C[C@@]12C=CC(=O)C=C1CC[C@@H]1[C@@H]2[C@H](O)C[C@]2(C)[C@@H]1CC[C@]2(O)C(=O)CO	0	0	0
CCCCc1ccc(-c2ccc(Br)cc2)nc1	0	-	0
C#CCn1c(=NC(=O)c2ccc3c(c2)OCCO3)sc2cc(OC)c(OC)cc21	0	-	0
COc1ccc(CCNC(=O)C(C)n2nc(C)c3sc4ccccc4c3c2=O)c(OC)c1 (centres undefined)	13µM	-	?
SMILES	p53ts 39C tox	Luciferase inh	p53ts 32C kill
CC(=O)N(C)c1ccc(NC(=O)c2ccco2)cc1	?	0	?
Cc1ccc(-c2cc(N)n3nc(-c4ccc(C)cc4)cc3n2)cc1	0	-	0
CCN1CCN(c2cc(C)c3cc(NC(=O)c4cccc(Cl)c4)ccc3n2)CC1	2.5µM	-	14µM
CCOCc1cc(CN2CCN(c3ccccc3OC)CC2)c(O)c2ncccc12	20µM	-	0
CN(C)c1ccc(CNC(=O)C2CCCN(S(=O)(=O)c3ccc4c(c3)CCCC(=O)N4)C2)cc1 (centres undefined)	0	-	0
CCN(CC)CCNC(=O)c1ccc2c(=O)n3nc(Nc4ccccc4OC)sc3nc2c1	?	-	0
CCN1CCN(c2cc(C)c3cc(NC(=O)/C=C/c4cccc(Cl)c4)ccc3n2)CC1	3.2µM	-	?
CN1CCN(C(c2cccnc2)c2ccc3cccnc3c2O)CC1 (centres undefined)	13µM	0	0
Cc1ccc2oc(-c3ccccc3)c(O)c(=O)c2c1	0	0[11.4 µM]	0
CC(C)(C)n1ncc2c(=O)n(CC(=O)NCc3ccco3)cnc21	0	0	0
COC(=O)c1c(C)sc(-c2c(-c3ccc(F)cc3)[nH]c3[nH]c(=O)[nH]c(=O)c23)c1O	0	-	0
O=C(NC1CCCCC1)c1noc2c1CCCCC2	?	20µM	?
CC(=O)Nc1ccc(S(=O)(=O)Nc2cccc(-c3ccc(N4CCC(C)CC4)nn3)c2)cc1	3.5µM	-	2.5µM
Cc1ccc(C)c(NC(=O)CN2CCCN(Cc3cccc(Cl)c3)S2(=O)=O)c1	0	-	0
Nc1ccc2nc(-c3ccc(Cl)cc3)[nH]c2c1	10µM	4µM	13µM
OC[C@@H]1O[C@H](n2cnc3c(/C=C(\O)c4ccccc4)ncnc32)[C@H](O)[C@@H]1O	0[9.22 µM]	0[11.4 µM]	0[9.22 µM]
COc1ccc(CC(=O)Nc2nnc3n2CCS3)cc1	0	-	0
CCc1ccc(NC(=O)c2noc3c2CCCCC3)cc1	0	0	0
CCc1cccc(NC(=O)CCn2c(=O)c3cccn3c3cccnc32)c1	0	-	0
CC1CCc2onc(C(=O)N3CCN(c4cccc(C(F)(F)F)c4)CC3)c2C1 (centres undefined)	0	-	0
COc1cc2c(cc1OC)[C@H](c1ccccc1)CN(C)CC2	0	0	0
CC(C)CNC(=O)Nc1cc(C(=O)NCc2ccc(C(C)C)cc2)ccc1N1CCCC1	0	-	0
CC(=O)Nc1nonc1NC(C)=O	0	0	0
COc1ccc(C2=NOC(C(=O)N3CCCc4ccccc43)C2)cc1 (centres undefined)	0	16µM	?
CSc1cccc(Nc2cc(C(=O)NC3CCCCC3)c3ccccc3n2)c1	0	-	0
SMILES	p53ts 39C tox	Luciferase inh	p53ts 32C kill
CCc1noc(-c2ccc(NC(C)c3ccccc3)c([N+](=O)[O-])c2)n1 (centres undefined)	0	-	0
CC(C)c1ccc(NC(=O)c2ccc3oc(=O)c(S(=O)(=O)c4ccc(F)cc4)cc3c2)cc1	2.5µM	-	10µM
COc1ccccc1/C=C/c1nc(C#N)c(N2CCCCCC2)o1	0	-	0
COc1ccc(-c2cc3nc4n(c(=O)c3s2)CCC4)cc1	5µM	2.5µM	5µM
CCc1ccc(S(=O)(=O)Nc2cccc(-c3ccc(N4CCC(C)CC4)nn3)c2)s1	10µM	-	13µM
Cc1ccc(O)c(NC(=O)c2noc3c2CCCCC3)c1	?	-	13µM
CC(C)(C)n1ncc2c(=O)n(CC(=O)OCc3ccccc3)cnc21	0	0.4µM	?
O=C(Cn1c(=O)n(-c2ccccc2)c(=O)c2ccc(C(=O)NCc3ccc4c(c3)OCO4)cc21)Nc1ccc(Br)cc1F	13µM	-	0
CC(Sc1ccc2ccccc2n1)C(=O)O (centres undefined)	-	0	-
COc1ccc(Br)cc1S(=O)(=O)Nc1cc(-c2cn3ccccc3n2)ccc1C	0	-	0
Clc1ccc2nc(-c3ccccc3)[nH]c2c1	13µM	-	10µM
COc1cccc(C(=O)Nc2cccc(OC(C)=O)c2)c1	?	0	?
Cc1ccc(C)c(Nc2nn3c(=O)c4ccc(C(=O)NCc5cccs5)cc4nc3s2)c1	?	-	15.8µM
Cc1nn(-c2ccc(S(=O)(=O)O)cc2)c(O)c1N=Nc1ccc(-c2ccc(N=Nc3ccc4c(S(=O)(=O)O)cc(S(=O)(=O)O)c(N)c4c3O)c(O)c2)cc1O.[Cu].[Cu]	0[9.22 µM]	0[11.4 µM]	0[9.22 µM]
COc1ccc(-n2c(C)cc(C(=O)CSc3nn4c(=O)c(C(C)(C)C)nnc4s3)c2C)cc1	0	2µM	0
O=C(COc1ccccc1)Nc1ccc2c(c1)nc1n2CCSC1	0	0	0
Cc1ccc(N2C(=O)c3ccccc3C2Nc2ccccc2F)nc1 (centres undefined)	0	0	0
COC(=O)C1=C(NC(=O)c2cccc(OC)c2)CCS1	0	0	0

Screening results as filed in PubChem BioAssay.
